# Screens: PubChem, several laboratories
# Vc quorum ag-1 = inducers of Vibrio cholerae quorum light production without autoinducers, primary screen, BH1578 luxS cqsA deficient, single point | activation, % at 18.7 µM | V. cholerae BH1578 lux reporter, luminescence, 6 h | hit rate 0.16% among 350,000; in the data active = activation mostly above about 9.7%, no sharp cut-off
# MazEF act = activators of E. coli MazEF toxin-antitoxin RNase, primary screen, biochemical, fluorescence, uHTS; FAM/BHQ RNA-DNA oligo cleavage fluorescence, 5 h; activation, % at 20 µM; hit rate 0.32% among 350,000; in the data active = activation above about 50%
# Target sequence (P0AE70 whole entry, looked up): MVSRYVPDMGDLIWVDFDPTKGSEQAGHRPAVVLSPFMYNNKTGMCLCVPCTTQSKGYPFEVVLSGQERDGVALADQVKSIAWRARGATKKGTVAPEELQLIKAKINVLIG
# SSB-PriA inh = inhibitors of Klebsiella pneumoniae PriA binding to SSB C-terminal tail, primary screen, biochemical, AlphaScreen | hit rate 0.6% among 430,000 | AlphaScreen SSBct-PriA binding, biotinylated peptide | PriA–SSB C-terminal tail interaction (Klebsiella pneumoniae) | inhibition, % at 33 µM; in the data active = inhibition mostly above about 37%, no sharp cut-off; inactive = mostly below about 20%;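 note: plate controls were negative control peptide for no effect and reference peptide for full effect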
# Mtb hypoxia inh = PubChem AID 1159583; M. tuberculosis hypoxia-regulated fluorescent reporter, fluorescence; fluorescence inhibition, % (no concentration beside the values); hit rate 0.1% among 300,000; in the data active = fluorescence inhibition mostly above about 23%, no sharp cut-off; inactive = mostly below about 17%
# Vc quorum ag-2 = V. cholerae lux activation without autoinducers – BH1578 luxS cqsA deficient, cherry-pick, plate reader, dose response. shares compounds with Vc quorum ag-1. activation, % at 50 µM. 620 tested, under 10 active. V. cholerae BH1578 lux reporter, luminescence, 6 h; call rule not given here
# HeLa tox = HeLa cell cytotoxicity, dose response, cytotoxicity control, 24 h, dry powder; HeLa viability, CellTiter-Glo ATP luminescence; activity change, negative = cytotoxicity, % at 35 µM; shares compounds with Vc quorum ag-1; 25 tested, under 10 active;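 active = signal drop with fitted half-maximal concentration at or below twice the highest valid dose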
# Numbers without * were called inactive; i = inactive; nt = not tested or not shown; + = active, no number. Most compounds without a hit are left out; they make up all but 0.94% or so of the library.
SMILES,Vc quorum ag-1,MazEF act,SSB-PriA inh,Mtb hypoxia inh,Vc quorum ag-2,others
O=C(NCC[C@H](O)c1ccsc1)c1ccc(OC(F)(F)F)cc1,nt,nt,-3,nt,nt,
CCCN1CCN(C(=O)CCCNC(=O)Cn2cnc3sc(C)c(C)c3c2=O)CC1,14,10,-18,nt,5,
CC(=O)c1cccc(NC(=O)COC(=O)Cc2ccc(Cl)cc2)c1,14,0,-2,-1,0,
COc1cc(NC(=O)c2scc(-c3ccc(F)cc3)c2-n2cccc2)cc(OC)c1OC,nt,nt,-3,nt,nt,
CCCc1cc(=O)[nH]c(Nc2ccc(N3CCCCC3)cc2)n1,+,11,16,-3,i,
O=[N+]([O-])c1ccc(NCCN2CCOCC2)c([N+](=O)[O-])c1,33*,-7,-4,13,1,
CCC1OC(=O)C(C)C(OC2C[C@@](C)(OC)C(O)C(C)O2)C(C)C(O[C@@H]2OC(C)CC(N(C)C)C2O)[C@](C)(O)CC(C)C(=NOCOCCOC)C(C)C(O)[C@]1(C)O (stereo partly drawn),0,3,-5,nt,nt,
C[C@H](CO)N1C[C@H](C)[C@@H](CN(C)S(=O)(=O)c2ccccc2)Oc2c(NC(=O)Nc3ccc4c(c3)OCO4)cccc2C1=O,109*,9,14,-6,11,
CCC(C)NS(=O)(=O)c1ccc(S(=O)(=O)Nc2cc3c(cc2C(C)=O)OCO3)cc1 (stereo not drawn),22*,-1,-1,13,0,
C#CCOCCOCCOCCNc1nc(N2CCN(C(=O)[C@H]([C@@H](C)CC)n3cc([C@@H](N)CO)nn3)CC2)nc(N2CCN(C(=O)[C@H]([C@@H](C)CC)n3cc([C@@H](N)Cc4ccc(O)cc4)nn3)CC2)n1,-1,9,2,nt,nt,
CC(C)Cn1c(CN2CCN(C)C(CCO)C2)nc2ccccc21 (stereo not drawn),72*,-2,-27,1,0,
Cc1nc(NCCNC(=O)C2CCCO2)cc(Nc2ccccn2)n1 (stereo not drawn),nt,nt,-17,nt,nt,
O=C(CNc1cc(S(=O)(=O)N2CCOCC2)ccc1N1CCCC1)Nc1ccc(Cl)cc1,97*,-1,-2,4,0,
CCSc1ccccc1C(=O)NC[C@H](O)c1ccc(OC)c(OC)c1,nt,nt,-2,nt,nt,
Cc1ccc(C(=O)N(C)CC(=O)Nc2ccc(N3CCOCC3)cc2)s1,14,-3,2,12,100,
CCOC(=O)C1=C(C)NC(SC)=NC1c1ccc(OC)cc1 (stereo not drawn),25,5,-6,nt,0,
CCc1sc(N(C(=O)Cc2ccccc2)c2cccc(F)c2)nc1-c1ccc(C)cc1,12,-6,-18,4,0,
Nc1nnc(-c2ccc(Cl)cc2Cl)s1,470*,4,-7,8,69,
CCC1C(=O)NCCN1C(=O)CCc1nnc(CCc2ccc(OC)cc2)o1 (stereo not drawn),11,3,2,11,0,
Cc1ccccc1C(=O)Nc1ccc2nc(C)n(-c3ccccc3)c(=O)c2c1,nt,nt,7,nt,nt,
O=C(Oc1ccnc2cc(Cl)ccc12)N1CCCCCC1,17*,-8,-20,7,1,
CCCNC(=O)COC(=O)/C=C/c1ccco1,+,5,-10,5,i,
Cc1ccc(C)n1-c1sc2c(c1C#N)CCC(C)C2 (stereo not drawn),14,4,-10,nt,2,
COC(=O)c1sccc1S(=O)(=O)NCC(C)(OC)c1ccccc1F (stereo not drawn),nt,nt,-6,nt,nt,
Cc1cccc(OCc2nnc(-c3ccccc3Cl)o2)c1,nt,nt,-22,nt,nt,
SMILES,Vc quorum ag-1,MazEF act,SSB-PriA inh,Mtb hypoxia inh,Vc quorum ag-2,others
O=C(O)CCC(=O)NCCC1=c2ccccc2=NC1=Cc1c(O)n(Cc2ccc(F)cc2)c(=S)[nH]c1=O,nt,nt,9,nt,nt,
CS(=O)(=O)N1CC(C(=O)NCCCc2ccccc2)C1,nt,nt,-7,nt,nt,
COc1ccc(Oc2nc(-c3ccccn3)ncc2OC)cc1,i,-12,28,3,nt,
CC1(NC(=O)C23CC4CC(CC(C4)C2)C3)CCS(=O)(=O)C1 (stereo not drawn),17*,7,-4,4,0,
Cc1ccc(C)c(N2CCN(C(c3ccc(N(C)C)cc3)c3nnnn3C(C)(C)C)CC2)c1 (stereo not drawn),38*,6,-20,nt,0,
CC(C)CNC(=O)c1c2c(nc3ccccc13)-c1ccccc1CC2,17*,2,-5,-3,0,
O=C(NCC1CCCO1)C1CCN(C(=O)c2ccc(Cl)cc2)CC1 (stereo not drawn),17*,4,-8,8,0,
Cc1cc(C)n2cc(COc3ccc4ccccc4c3)nc2n1,+,10,-8,-2,287,
CCOC(=O)C1C(=O)C=C(c2ccc(NS(C)(=O)=O)cc2)CC1c1cccs1 (stereo not drawn),nt,nt,-1,nt,nt,
COc1ccc(S(=O)(=O)Nc2ccc3c(c2)CN(C(C)=O)CC3)cc1,nt,nt,-3,nt,nt,
Cn1cnnc1SCc1ccc(C(=O)N=Nc2c(O)n(Cc3ccc(Cl)cc3)c3ccccc23)cc1,-1,-10,15,nt,nt,
CC(C)CCOc1cccc(OCC(=O)N(C)C2CCS(=O)(=O)C2)c1 (stereo not drawn),7,-2,-20,-2,2,
Cc1c(Cl)cccc1-n1cnc(=O)c2ccccc21,3,-5,-3,-3,nt,HeLa tox=-6
COc1cc(C(=O)N2CCC3(CC2)NCCc2[nH]cnc23)cc(OC)c1OC,i,1,-3,1,nt,
COc1cccc(OCC(=O)N2CCN(CCn3ccnc3)CC2)c1,nt,nt,-3,nt,nt,
CC(=O)Nc1nonc1NC(C)=O,26*,4,-12,7,1,
CCn1nc(NC(=O)c2ccco2)c2cc3ccccc3nc21,40*,-9,-26,5,216,
CCOC(=O)C(CC)Sc1nc2c([nH]c3ccccc32)c(=O)n1-c1ccccc1OC (stereo not drawn),nt,nt,4,nt,nt,
Cn1c(=O)oc2cc(S(=O)(=O)N3CCN(c4ccc(F)cc4)CC3)ccc21,97*,46,-16,1,4,
COc1ccccc1NS(=O)(=O)c1ccc(C(=O)NCC(c2ccco2)N2CCCCC2)cc1 (stereo not drawn),-13,3,2,-2,nt,
Cc1ccc2cc(C(c3nnnn3C3CCCC3)N3CCN(c4ccc(F)cc4)CC3)c(=O)[nH]c2c1 (stereo not drawn),14,5,2,0,0,
Cc1ccc(S(=O)(=O)NCc2cccnc2)cc1C(=O)NC1CCCCC1,14,-19,-6,-8,0,
CSc1ccccc1C(=O)NCCc1nc2c(c(C(F)(F)F)n1)CCCC2,nt,nt,-13,nt,nt,
C=C(C)COc1ccc(-c2ncncc2Oc2ccc(OC)cc2)c(O)c1,25*,-9,-23,nt,0,
CCOC(=O)c1cnc(-n2nc(C)cc2C)nc1N(C)C,12,1,14,5,2,
COc1ccc(-c2nc(C#N)c(N3CCCCCC3)o2)cc1,i,-6,8,5,nt,
COc1ccc(S(=O)(=O)N2CCSC2c2ccc(N)cc2)cc1 (stereo not drawn),12,-2,11,16,0,
O=C(OCC(=O)C12CC3CC(CC(C3)C1)C2)c1ccc(O)cc1,-1,-11,-2,5,nt,
COc1cc(OC)cc(N2C(=O)C3N=NN(c4ccc(Cl)cc4)C3C2=O)c1 (stereo not drawn),nt,nt,-18,nt,nt,
